From PubChem BioAssay
EPAC2 ag – EPAC2 (human) agonism; Q8WZA2; EPAC2 activation, biochemical qHTS; response scale: 100% = 6.5 mM cAMP response; Potency, µM (top dose mostly 154 µM), usual class: activators; actives 0.079% (n = 360,000); AID 720711; further: nearly all actives have a fitted effect of over 50% in size
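Nucleotide exchange monitored as fluorescence drop when BODIPY-GDP leaves Rap1B. Reaction: 100 nM EPAC2, 250 nM RAP1B-BODIPY-GDP, 50 uM GDP, room temperature, kinetic read over 30 min. Activity expressed relative to 6.5 mM cAMP.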
EPAC1 agonist – activates human EPAC1 exchange factor | actives 0.073% (n = 360,000) | O95398 | EPAC1 agonist qHTS, biochemical assay; response scale: 100% = response to 6.5 mM cAMP | Potency, µM (titrated, usually from 154 µM), actives largely listed as activators; further: nearly all actives have a fitted effect of over 60% in size
Target sequence (O95398 whole entry, looked up): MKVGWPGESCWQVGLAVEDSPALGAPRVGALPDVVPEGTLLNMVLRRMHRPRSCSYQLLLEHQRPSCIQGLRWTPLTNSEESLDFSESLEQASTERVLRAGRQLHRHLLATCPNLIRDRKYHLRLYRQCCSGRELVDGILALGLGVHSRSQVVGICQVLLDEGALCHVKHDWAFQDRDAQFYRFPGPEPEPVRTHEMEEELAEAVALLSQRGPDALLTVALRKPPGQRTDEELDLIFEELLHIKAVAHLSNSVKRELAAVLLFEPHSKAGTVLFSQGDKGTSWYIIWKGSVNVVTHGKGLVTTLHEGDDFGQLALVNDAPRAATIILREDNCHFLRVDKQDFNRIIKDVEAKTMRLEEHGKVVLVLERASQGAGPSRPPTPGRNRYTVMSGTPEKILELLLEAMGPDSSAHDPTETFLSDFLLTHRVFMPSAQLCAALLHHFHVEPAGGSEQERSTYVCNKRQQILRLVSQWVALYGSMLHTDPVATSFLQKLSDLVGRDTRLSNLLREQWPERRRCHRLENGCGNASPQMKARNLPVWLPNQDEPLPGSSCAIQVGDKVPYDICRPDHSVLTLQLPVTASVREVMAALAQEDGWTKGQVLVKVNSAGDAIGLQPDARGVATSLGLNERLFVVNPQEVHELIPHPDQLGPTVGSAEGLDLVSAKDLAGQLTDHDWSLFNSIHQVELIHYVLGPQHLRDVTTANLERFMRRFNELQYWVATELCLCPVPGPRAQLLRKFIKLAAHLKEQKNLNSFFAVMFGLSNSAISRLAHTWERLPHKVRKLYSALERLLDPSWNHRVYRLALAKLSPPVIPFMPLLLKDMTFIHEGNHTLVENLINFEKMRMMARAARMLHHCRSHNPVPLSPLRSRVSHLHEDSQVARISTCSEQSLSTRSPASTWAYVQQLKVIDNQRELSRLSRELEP
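EPAC1 100 nM, Rap1B–BODIPY-GDP 250 nM, unlabeled GDP 50 uM; compound titration; 5 min RT; kinetic read ex480/em540 at 5-min intervals ×30 min; data normalized to 6.5 mM cAMP agonist control.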
EPAC1 antag – blocks human EPAC1 exchange factor. Potency, µM (highest dose often 115 µM), actives largely listed as inhibitors. EPAC1 GEF assay, Rap1b-BODIPY-GDP exchange fluorescence. actives 0.14% (n = 360,000). O95398; further: nearly all actives have a fitted effect of over 50% in size
EPAC2 antag – antagonists of human EPAC2 | Q8WZA2 | EPAC2 GEF exchange of Rap1B-BODIPY-GDP, fluorescence | Potency, µM (top dose mostly 114 µM), most hits filed as inhibitors | actives 0.18% (n = 360,000); further: nearly all actives have a fitted effect of over 45% in size
LDHA block – blocks human lactate dehydrogenase A; purified LDHA, NADH/diaphorase-resazurin fluorescence; active compounds read low; activity change, % (values are at about 110 or 230 µM); actives 0.15% (n = 480,000); AID 1347041; in the data active means activity change below about -30%; inconclusive means mostly about -25% to -30%
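Resorufin fluorescence (ex540/em590), read at 0 and 20 min after diaphorase/resazurin addition, reports the NADH left after a 5 min room-temperature reaction of 2 nM human LDH5 with 0.06 mM NADH and 0.2 mM pyruvate.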
USP1 inh – USP1/UAF1 (human) deubiquitinase inhibition; actives 0.23% (n = 390,000); O94782; recombinant USP1/UAF1, Ub-Rhodamine cleavage fluorescence; Potency, µM (top dose mostly 57.1 µM), actives largely listed as inhibitors; further: nearly all actives have a fitted effect of over 60% in size
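USP1/UAF1 complex (1 nM) preincubated 15 min at room temperature with compound, then Ub-Rho substrate (150 nM final) added. Kinetic fluorescence at 480/540 nm over 6 reads at 60 s intervals; 50 mM HEPES pH 7.8, 0.5 mM EDTA, 0.1 mg/ml BSA, 1 mM TCEP, 0.01% Tween-20.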
Numbers stand for hits; n = inactive; u = inconclusive; x = no result shown; [ ] = another dose, or the depositor's remark. In the library only some 0.56% were active in any assay of this set; here they are far more common. Unless noted, the call rests on the fitted dose curve; in most records, active means well fitted curve in the direction sought with a large enough effect; inconclusive means small, poorly fitted or top-dose-only effect, or another doubt; inactive means no such curve, though single readings can be large; an effect the other way counts as inactive or inconclusive.

SMILES	EPAC2 ag	EPAC1 agonist	EPAC1 antag	EPAC2 antag	LDHA block	USP1 inh
C[C@@H]1CN([C@H](C)CO)C(=O)CCCn2nncc2CO[C@H]1CN(C)C	n	n	n	n	-33	n
COc1ccc(NC(=S)NNc2ccc(C(=O)O)cc2)cc1	n	n	n	n	n	n
C=CCn1c(NC(=O)c2ccccc2Cl)c(C#N)c2nc3ccccc3nc21	n	n	u	u	n	16µM
CCn1nc([N+](=O)[O-])c(C(C#N)c2nc3cc(C(F)(F)F)ccc3s2)c(Cl)c1=O (stereo unspecified)	n	n	u	n	n	u
COC(=O)NC(c1ccc(C)cc1)C(Cl)(Cl)Cl (stereo unspecified)	x	x	x	x	n	x
COc1ccccc1NC(=O)c1sc2nc(C)c(C(=O)Nc3ccc(C)cc3C)c(-c3ccco3)c2c1N	x	x	x	x	n	n
Cc1ccccc1OCC(O)Cn1c(N)nc2c1c(=O)n(C)c(=O)n2C (stereo unspecified)	x	x	x	x	-37	x
COc1ccccc1C1SCCN1S(C)(=O)=O (stereo unspecified)	7.9µM	n	n	n	n	n
COC(=O)c1ccc(NC(=O)Cc2coc3cc(C)ccc23)cc1	x	x	x	x	n	n
CC(=O)C(C(C)=O)C1(O)C(=O)c2ccccc2C1=O	n	n	n	n	n	7.9µM
Cc1cc(C)c(S(=O)(=O)/N=C2/C=C(SCC(=O)O)C(=O)c3ccccc32)cc1C	n	n	u	n	n	25µM
O=C(NC1(O)C(=O)c2ccccc2C1=O)c1ccccc1	n	n	u	u	n	18µM
O=S(=O)(O)c1cc(O)c2cc(Nc3ccccc3)ccc2c1	n	n	u	n	n	u
Cc1cc([N+](=O)[O-])ccc1P(=O)(O)c1ccc([N+](=O)[O-])cc1C	n	n	n	n	n	n
COc1ccc(OC)c(Nc2cc3ccccc3c(=O)[nH]2)c1	n	n	u	n	n	5.01µM
CCOc1ccc2noc3c2c1C(=O)c1ccccc1-3	n	n	n	n	n	n
O=C(Nc1nc2cc3c(cc2s1)OCCCO3)c1cc(Cl)ccc1F	x	x	x	x	n	x
CCCC[C@@H]1C[C@H]1[C@@H](NC(=O)c1ccco1)c1ccc(Cl)cc1	n	n	n	8.9µM	n	n
CC1=C(C(=O)Nc2cccc(C(F)(F)F)c2)C2(CCN(C(C)C)CC2)OC1=O	x	x	x	x	n	n
O=C(Nc1oc2ccccc2c(=O)c1-c1ccc2c(c1)OCO2)c1ccccc1	x	x	x	x	-36.1	x
COc1cccc(OC)c1OC(=O)/C=C/c1ccc(C)o1	n	n	n	56.2µM	n	u
C=CC(=O)NCC1OCCc2ccccc21 (stereo unspecified)	n	n	n	n	n	n
CC1CN(C2CCN(S(=O)(=O)c3ccc(F)cc3)CC2)CC(C)O1 (stereo unspecified)	n	n	n	n	n	n
CCCCn1c(NC(=O)c2ccc(Br)o2)c(S(=O)(=O)c2ccccc2)c2nc3ccccc3nc21	n	n	n	n	n	28µM
Cc1ccc(N2C(=O)[C@@H]3[C@H](C2=O)C2c4ccccc4C=CN2[C@@H]3C(=O)c2ccco2)c(C)c1 (stereo partly specified)	n	n	u	n	n	4µM
SMILES	EPAC2 ag	EPAC1 agonist	EPAC1 antag	EPAC2 antag	LDHA block	USP1 inh
Cc1ccc(Cl)cc1NC(=O)CN1CCN(S(=O)(=O)c2cccs2)CC1	x	x	x	x	n	x
c1ccc2c(c1)oc1c(-c3ccc4nccn4c3)cccc12	n	n	n	10µM	n	x
C[C@H]1CN([C@@H](C)CO)C(=O)CCCn2cc(nn2)CO[C@@H]1CN(C)S(=O)(=O)c1ccc2c(c1)OCCCO2	n	n	n	n	n	n
Cc1ccc(C)c(S(=O)(=O)N2CCN(C(=O)CCCc3c[nH]c4ccccc34)CC2)c1	n	112µM	n	n	n	n
O=C(Nc1ccc(N2CCCCC2)cc1)C1=COCCO1	x	x	x	x	n	x
O=C(CCc1ncc(-c2ccc(Cl)cc2)o1)N1CCC(Cc2ccccc2)CC1	x	x	x	x	n	x
CCCN(CCC)C(=O)Cn1c(=O)c2sccc2n2c(=S)sc(-c3ccccc3)c12	n	n	n	50.1µM	n	n
O=C(Nc1cc(C(=O)Nc2ccc(S(=O)(=O)O)cc2S(=O)(=O)O)cc(C(=O)Nc2ccc(S(=O)(=O)O)cc2S(=O)(=O)O)c1)Nc1cc(C(=O)Nc2ccc(S(=O)(=O)O)cc2S(=O)(=O)O)cc(C(=O)Nc2ccc(S(=O)(=O)O)cc2S(=O)(=O)O)c1	x	x	x	x	-38	x
CCCn1nc([N+](=O)[O-])c(C(C#N)c2nc3ccccc3o2)c(Cl)c1=O (stereo unspecified)	n	n	n	56µM	n	n
